DAX1 inh-1: inhibitors of human orphan nuclear receptor DAX1 (NR0B1). P51843. HEK293 Gal4-DAX1 luciferase reporter, luminescence. inhibition, % at 6.75 µM. 0.99% of 340,000 active;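 active means inhibition above the mean over all tested compounds plus 3 SD, cut at about 4.2% in these data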;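 further: 0% = DAX1-transfected cells with DMSO and 100% = empty-vector control cells with DMSO; inhibition shows as a rise in luminescence from relieved DAX1 repression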
Target sequence (P51843 207-470 limits assumed): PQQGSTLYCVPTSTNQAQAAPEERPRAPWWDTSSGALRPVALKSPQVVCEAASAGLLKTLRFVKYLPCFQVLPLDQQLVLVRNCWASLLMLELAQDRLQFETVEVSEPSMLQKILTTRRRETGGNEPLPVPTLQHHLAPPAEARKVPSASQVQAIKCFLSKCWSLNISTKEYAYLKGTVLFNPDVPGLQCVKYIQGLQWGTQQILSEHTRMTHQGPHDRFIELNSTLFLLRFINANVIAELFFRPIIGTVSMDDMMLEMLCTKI
hcDAF12 agonist: H. contortus DAF-12 activation, primary screen; 1.4% of 370,000 active; HEK293 hcDAF-12 lit1-tk-luc reporter, luminescence; 0% DMSO, 100% Δ7-dafachronic acid; AID 652067; activation, % at 6.8 µM;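 active means activation above the mean of all tested compounds plus 3 SD, cut at about 5.5% in these data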;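 further: 100% = response to 3 µM Δ7-dafachronic acid high control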
ssDAF12 agonist: S. stercoralis DAF-12 activation, primary screen; HEK293 ssDAF-12/GRIP1 lit1-tk-luc reporter, luminescence; % of 3 µM dafachronic acid response; activation, % at 6.8 µM; 1% of 370,000 active;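 active means activation above the mean over all tested compounds plus 3 SD, cut at about 0.9% in these data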;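 further: 0% = DMSO-only wells and 100% = 3 µM delta7-dafachronic acid wells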
DAX1 inh-2: inhibitors of DAX1 repression of SF-1 activated StAR promoter. inhibition, % at 6.8 µM. HEK293T StAR-luciferase reporter, SF-1/DAX-1 repression relief. 1.1% of 370,000 active;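 active means inhibition above the mean over all tested compounds plus 3 SD, cut at about 3.6% in these data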;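 further: 0% = DAX-1 cells with DMSO and 100% = cells lacking DAX-1 with DMSO; higher inhibition means more luminescence from relief of DAX-1 repression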
hgDAF12 agonist: hgDAF-12 agonism, primary luciferase screen | HEK293 GAL4-hgDAF12 UAS-luciferase reporter, agonist luminescence; normalized to butyrate control | activation, % at 6.8 µM | 1.8% of 370,000 active | AID 687014;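 active means activation above a cutoff set at the mean of all screened compounds plus 3 SD, cut at about 10% in these data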;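 further: 0% = DMSO wells and 100% = sodium butyrate wells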
Active calls of the source: *; · = not tested or not shown. Most compounds without a hit are left out; they make up all but 4.1% or so of the library.

SMILES	DAX1 inh-1	hcDAF12 agonist	ssDAF12 agonist	DAX1 inh-2	hgDAF12 agonist
O=C(c1cc(-c2ccc3c(c2)OCO3)on1)N1CCOCC1	-1	4	0	3	8
COc1ccc(OC)c(CN2C(=O)CSCC2(C)c2nnnn2C2CCCC2)c1 (centres undefined)	·	0	-1	-1	0
Fc1ccc(NC(=S)NN=Cc2ccccc2Cl)cc1	4	2	-1	0	10
Cc1nn(-c2ccccc2Cl)c(Cl)c1/C=N/Nc1cccc(C(=O)O)c1	-4	4	0	4.0*	10
Cc1cccc(-c2cccc3c4c([nH]c23)[C@@H]2C[C@H](N(C)C(=O)NC3CCCCC3)[C@H]([C@H](C)O)CN2CC4)c1	·	0	-1	-1	-3
O=C(Nc1cccnc1)Nc1cccc([N+](=O)[O-])c1	1	6.5*	-1	0	2
Nc1cc(=O)[nH]c(SCCNS(=O)(=O)c2ccccc2)n1	-2	3	0.9*	0	3
Oc1ccc(Br)cc1-c1cc(-c2ccccc2Cl)[nH]n1	0	4	-1	1	11*
Cc1ccccc1C(=O)N1CCC(Oc2cccnc2)CC1	·	-2	0	1	0
O=C(NC(c1ccc(F)cc1)c1ccc2ccccc2n1)C1CCN(Cc2cccc(C(F)(F)F)c2)CC1 (centres undefined)	·	-1	-1	3.7*	-5
COC(=O)[C@@H]1C[C@@]2(c3ccccc3)c3ccccc3N(S(=O)(=O)c3ccccc3)[C@H]2N1C(=O)CNC/C=C(\C)CCC=C(C)C	·	0	-1	-1	3
CCN(CC)C(=O)CCc1nnc(Cc2cccc(C(F)(F)F)c2)o1	2	2	1	1	13*
CCN(C1CCCCC1)S(=O)(=O)CCNC(=O)c1ccccc1	0	-1	-1	-1	0
CCOC(=O)c1c(CSC(=N)N)n(-c2ccccc2)c2cc(Br)c(OC(C)=O)cc12	4.3*	-1	-1	1	-1
CC(OC(=O)c1ccc(S(=O)(=O)N2CCCCC2)cc1)C(=O)Nc1ccc(C(N)=O)cc1 (centres undefined)	-1	-1	-1	0	3
COc1ccc(-c2cc3ncc(C(C)=O)c(C)n3n2)cc1	4.4*	5	0	1	8
O=C(Nc1ccc(F)cc1F)c1ccc2nc(N3CCOCC3)sc2c1	-1	-1	-1	0	-2
Cc1ccccc1-c1noc(-c2ccccc2C(=O)O)n1	2	0	-1	1	-2
Cc1cc2nc(-c3ccccc3O)[nH]c2cc1C	2	5.8*	1	4.1*	12*
Cc1cc(C(=O)OCC(=O)NC(C)c2ccccc2)c(C)o1 (centres undefined)	0	-2	-1	-1	-2
CCN(CC)C(=O)CC[C@H]1CC[C@]2(CCCN(Cc3ccncc3)C2)O1	·	-1	-1	0	0
CN(C)CCCN=c1cc(-c2ccccc2)oc2ccc(Cl)cc12	6.3*	5	0	4.4*	10
O=C(COC(=O)CCCC1=NS(=O)(=O)c2ccccc2N1)Nc1ccc(Br)cc1	-1	-2	-1	4.1*	-2
O=[N+]([O-])CC(c1ccccc1)c1c[nH]c2ccccc12 (centres undefined)	·	3	1.1*	0	0
O=C1N=c2ccccc2=C1c1sc(=S)n(NC(=O)c2ccccc2)c1O	0	3	1.0*	1	2
SMILES	DAX1 inh-1	hcDAF12 agonist	ssDAF12 agonist	DAX1 inh-2	hgDAF12 agonist
Cc1ccccc1CN1CCCCC(NC(=O)C2CCCC2)C1=O (centres undefined)	·	-4	-1	-2	1
O=S(=O)(c1ccc(NC(=S)Nc2ccc3c(c2)OCO3)cc1)N1CCOCC1	0	-1	0	0	3
Nc1cccc(Oc2ccc3c(c2)C(=O)N(CC2CCCO2)C3=O)c1 (centres undefined)	2	4	-1	0	11*
COc1ccc(N/C(C)=C/C(=O)c2ccccc2)cc1	0	1	0	1	-1
COc1ccccc1NC(=O)C(=O)N/N=C/c1cccs1	1	6.2*	-1	1	8
Cc1cccc(C)c1N1CCN(CCn2c(=S)[nH]c3ccccc3c2=O)CC1	4.2*	-1	-1	0	-1
Cc1nn(-c2ccc(Cl)cc2)c(N)c1C(O)(CSc1nccn1C)C(F)(F)F (centres undefined)	0	2	1.0*	0	7
CCC(C)c1ccc(N(C(=O)c2ccco2)C(C(=O)NC2CCCC2)c2cccnc2)cc1 (centres undefined)	-1	-2	0	0	3
COC(=O)C1CN(CCc2ccccc2)CCS(=O)(=O)N1Cc1ccccc1F (centres undefined)	·	-3	-1	-1	0
CCOC(=O)CSc1nc(Cc2ccccc2)nc2ccccc12	4.3*	-3	-1	0	-1
O=C(c1cc(-c2ccc(F)cc2)on1)N1CCOCC1	0	3	0	2	13*
COc1ccc(-c2cc(C(=O)Nc3ccc(C)c(C)c3)no2)cc1	1	3	-1	0	1
Cc1ccccc1NC(=O)c1ccc2c(c1)OCCO2	0	2	-1	1	6
COCCCNC(=O)CN1C(=O)C2CCCCN2C(=O)c2ccccc21 (centres undefined)	·	2	-1	-1	-1
Cc1cccnc1NC(=O)C1COc2ccccc2O1 (centres undefined)	-1	1	1.4*	1	3
CC(C)(C)CCN1C[C@@H]2C(CNC(=O)c3cc(Cl)cc(Cl)c3)[C@@H]2C1 (some centres undefined)	·	-1	-1	·	5
Cc1cc2c(nc1C)CCCN2Cc1ccccn1	·	1	-1	0	1
O=C(Nc1ccc(O)cc1)C1CCCN1S(=O)(=O)c1ccc(F)cc1 (centres undefined)	4.6*	-1	0	-1	-2
Cc1ccn2cc(-c3cccc(S(=O)(=O)N4CCCC4)c3)nc2c1	-1	-2	-1	-1	0
Cn1c(Cc2nc3ccccc3n2C)nc2ccccc21	0	-1	-1	-1	-1
CCCCCCCc1c(O)nc(SCC(=O)O)[nH]c1=O	5.1*	0	-2	0	-2
CC(C)Oc1cccc(C2NC(=O)c3ccccc3O2)c1 (centres undefined)	4.7*	2	-1	0	2
O=C(NCCCc1ccccc1)[C@H](Cc1ccccc1)NC1(C(=O)NCCc2c[nH]c3ccccc23)CCOCC1	·	-1	-1	·	0
CCOc1cc(C(=S)N2CCOCC2)ccc1OC(=O)/C=C/c1ccc(OC)c(OC)c1	-1	-1	-2	0	11*
CNc1ccccc1/C(O)=C(\C#N)C(=O)NCc1cccc2ccccc12	·	-2	-1	0	-1

Screens: PubChem BioAssay, The Scripps Research Institute Molecular Screening Center
